Sampled rows, rich in hits. Any-hit rate of the full collection: about 18%.
TDP1 block: qHTS Assay for Inhibitors of Tyrosyl-DNA Phosphodiesterase (TDP1); Tyrosyl-DNA phosphodiesterase 1 (Homo sapiens), Q9NUW8; recombinant TDP1, AlphaScreen DNA substrate cleavage; Potency, µM (doses to about 130 µM), inactives show at the highest dose activity change, negative = inhibition, actives largely listed as inhibitors; 350,000 compounds, 0.28% hits; AID 485290, 2010; further: potency means the concentration at half of the fitted maximal effect; nearly all actives have a fitted effect of over 40% in size
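E. coli-derived human Tdp1, 1 nM final. Cpd preinc 15 min RT; substrate 15 nM final, 5 min RT; AS bead mix 10 ug/ml final, 10 min RT. Signal loss = tyrosine-FITC cleavage. No-enzyme wells = max signal.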
DT40 TDP1 CPT: qHTS for Inhibitors of human tyrosyl-DNA phosphodiesterase 1 (TDP1): qHTS in cells in presence of CPT. 420,000 compounds, 12% hits. AID 686979, 2013. chicken DT40 Tdp1-/-;hTDP1 cells + 20 nM CPT, ATP luminescence, 48 h. Potency, µM (titrated, usually from 46.2 µM), for the others: at the highest dose activity change, negative = growth inhibition, most hits filed as inhibitors; further: potency means the concentration at half of the fitted maximal effect; nearly all actives have a fitted effect of over 55% in size
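Chicken DT40 Tdp1-/- cells stably complemented with human TDP1 were seeded at 400 cells/well in medium containing 20 nM camptothecin, exposed to pin-transferred compounds, and grown at 37 °C for at least 48 hr. Viability was read as ATP luminescence.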
CtBP-E1A blk: qHTS Assay for Inhibitors of the CtBP/E1A Interaction. activity change, % (test concentration not listed). 340,000 compounds, 0.49% hits. CtBP / adenovirus E1A interaction (AlphaScreen). AlphaScreen GST-E1A/His-CtBP binding, 1536-well; active compounds read low; in the data active means activity change below about -65%; inconclusive means mostly about -30% to -63%
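In 5 uL wells, 23 nL compound meets equimolar GST-E1A and His-CtBP (5X stock 125 nM each) for 2 h, 37 °C. Beads (5X, 50 ug/mL) then 1 h, 37 °C, dark.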
IL-1B inflam inh: qHTS for Inhibitors of Inflammasome Signaling: IL-1-beta AlphaLISA Primary Screen; activity change, % at 57.5 µM; THP-1 LPS/ATP IL-1B secretion, AlphaLISA, 16 h; active compounds read low; 360,000 compounds, 4.7% hits; in the data active means activity change below about -50%; inconclusive means mostly about -30% to -49%
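THP-1 cells pretreated 1 hr with compounds (up to 57.5 uM final), then stimulated with LPS (250 ng/mL final) plus ATP (1.25 mM final); secreted IL-1B measured by AlphaLISA after 16 hr, decreased signal indicating inhibition.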
Six1-Eya2 inh: qHTS Assay for Inhibitors of the Six1/Eya2 Interaction | Homeobox protein SIX1 (Homo sapiens) + Protein phosphatase EYA2 (Homo sapiens), … | AID 651725, 2012 | activity change, % (concentration not given with the values) | 360,000 compounds, 0.56% hits | AlphaScreen GST-Six1/His-Eya2 binding, biochemical; active compounds read low; in the data active means activity change below about -65%; inconclusive means mostly about -30% to -63%
Target sequence (O00167 whole entry, looked up): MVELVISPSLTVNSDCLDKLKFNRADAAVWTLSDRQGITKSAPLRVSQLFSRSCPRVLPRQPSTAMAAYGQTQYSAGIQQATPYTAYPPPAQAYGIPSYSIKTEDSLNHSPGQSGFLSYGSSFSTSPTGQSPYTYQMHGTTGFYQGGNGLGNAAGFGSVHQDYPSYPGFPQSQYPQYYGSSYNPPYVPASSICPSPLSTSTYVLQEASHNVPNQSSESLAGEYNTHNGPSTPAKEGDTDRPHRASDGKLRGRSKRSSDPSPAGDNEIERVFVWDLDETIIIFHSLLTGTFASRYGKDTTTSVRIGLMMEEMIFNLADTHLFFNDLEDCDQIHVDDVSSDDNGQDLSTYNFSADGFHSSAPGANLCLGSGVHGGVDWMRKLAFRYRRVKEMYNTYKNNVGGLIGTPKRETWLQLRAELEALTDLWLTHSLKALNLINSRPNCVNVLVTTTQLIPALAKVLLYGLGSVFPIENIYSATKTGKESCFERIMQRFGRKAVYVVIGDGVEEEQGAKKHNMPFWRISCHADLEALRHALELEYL
Target sequence (Q15475 whole entry, looked up): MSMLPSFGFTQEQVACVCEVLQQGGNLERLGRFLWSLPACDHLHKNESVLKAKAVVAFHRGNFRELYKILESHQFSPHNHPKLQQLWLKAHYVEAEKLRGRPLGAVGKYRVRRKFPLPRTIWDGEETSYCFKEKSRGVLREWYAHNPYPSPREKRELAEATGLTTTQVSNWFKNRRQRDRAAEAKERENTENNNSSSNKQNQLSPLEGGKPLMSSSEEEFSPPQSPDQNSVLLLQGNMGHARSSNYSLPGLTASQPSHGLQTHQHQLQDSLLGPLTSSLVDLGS
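GST-Six1 + His-Eya2 (5X stock: 250/500 nM); Tris pH 8.0, 300 mM NaCl, 0.05% BSA, 0.02% Tween 20; GSH donor/Ni acceptor beads; 1 h 37 °C dark; AlphaScreen readout.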
DT40 TDP1 no CPT: qHTS for Inhibitors of human tyrosyl-DNA phosphodiesterase 1 (TDP1): qHTS in cells in absence of CPT | DT40 Tdp1-/- hTDP1 cells, no CPT, ATP luminescence, 48 h | Potency, µM (titrated, usually from 46.2 µM), without a hit: at the highest dose activity change, negative = growth inhibition, usual class: inhibitors | 420,000 compounds, 15% hits | AID 686978, 2013; further: potency means the concentration at half of the fitted maximal effect; nearly all actives have a fitted effect of over 55% in size
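Luminescent ATP content (CellTiter-Glo) served as the growth readout. Knockout chicken DT40 cells expressing human TDP1 were exposed to compounds without camptothecin for a minimum 48 hr at 37 °C.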
An asterisk follows results filed as active; ? = inconclusive; nt = no result given; ! = not confirmed by another sample; [ ] = another dose, or the depositor's remark. Unless noted, the call rests on the fitted dose curve; in most records, active means well fitted curve in the direction sought with a large enough effect; inconclusive means small, poorly fitted or top-dose-only effect, or another doubt; inactive means no such curve, though single readings can be large; an effect the other way counts as inactive or inconclusive. On the % scale 0 is the no-effect control and ±100 the full control effect.

SMILES	TDP1 block	DT40 TDP1 CPT	CtBP-E1A blk	IL-1B inflam inh	Six1-Eya2 inh	DT40 TDP1 no CPT
CCCS(=O)(=O)NC(=O)C1(C)CCCN(C(=O)c2ccc(F)c(Cl)c2)C1 (stereo not drawn)	nt	1%	-15	-5	13	0%
Cc1cc(C)c2nc(NCc3ccccc3O)sc2c1	nt	?	1	0	1	-23%
COc1ccc(CNc2ncnc3ccc(-c4cccc(C#N)c4)cc23)c(OC)c1	nt	?	nt	nt	nt	26µM*
CCCCOCCCNC(=O)C[C@@H]1C[C@@]2(C(=O)OC)CCCCC=C2N(Cc2ccc3c(c2)OCO3)C1=O	nt	?	-10	-13	-10	?
CC1C(=O)N2CCCc3cc(S(=O)(=O)N4CCN(c5ccccc5F)CC4)cc1c32 (stereo not drawn)	5%	?	-4	33	1	?
CCCCNC(=S)NCCN1CCN(C(=S)NCCCC)CC1	7%	1%	-13	6	-2	-10%
COc1cc(OC)c(OC)cc1CN1CCc2nc(N3CCN(c4ncccn4)CC3)ncc2C1	1%	16µM*	nt	nt	nt	23µM*
O=C(CNC1CCN(Cc2ccccc2)CC1)Nc1ccc(S(=O)(=O)N2CCCCC2)cc1	nt	?	nt	8	8	?
CCOc1ccc(CN2CCN(Cc3ccc4c(c3)c3ccccc3n4CC)CC2)cc1	-6%[12.3 µM]	?	nt	nt	nt	15µM*
CCN1/C(=C2/SC(=S)N(NC(C)=O)C2=O)Sc2ccc(Cl)cc21	nt	?	nt	-13	-1	18µM*
O=C(NCC(c1cccnc1)N1CCN(Cc2ccccc2)CC1)C(=O)Nc1ccc(F)cc1 (stereo not drawn)	1%	18µM*	nt	nt	nt	23µM*
CCCNC(=O)c1ccc(N2CCC3(CC2)CC(c2ccccc2)=NO3)c(NC(=O)c2cccc(OC)c2)c1	nt	?	-26	8	1	13µM*
Clc1cccc(Cl)c1CON/C=N/c1ncnc2sccc12	0%	23µM*	6	17	0	16µM*
COc1cc(C(=O)N2CCC(c3nc4ccccc4s3)CC2)cc(OC)c1OC	4%	?	nt	nt	nt	21µM*
COc1ccc(CNc2ncnc3ccc(-c4ccoc4)cc23)c(OC)c1	nt	?	nt	nt	nt	-26%
CCc1cc(=O)oc2cc(C)cc(OCC(=O)N[C@@H](CSCc3ccccc3)C(=O)O)c12	nt	5%	-30	-10	-10	-17%
O=C(Oc1ccccc1)c1cccc2cccc(C(=O)Oc3ccccc3)c12	nt	?	nt	13	16	21µM*
O=C(OCc1ccccc1)N1CCC2CC1c1ccc(N3CCNCC3)cc12 (stereo not drawn)	nt	9.2µM*	-20	-15	-14	7.3µM*
O=C1C2CC=CCC2C(=O)N1n1cnnc1 (stereo not drawn)	-6%	2%	3	-2	5	9%
COc1cccc(-c2nnc3sc(-c4cccs4)nn23)c1	7%	15µM*	-4	?	-1	16µM*
O=C(NCc1ccccc1)[C@@H]1CCCN1C(=O)[C@@H]1CCCN1C(=O)c1cccs1	nt	-44%	3	-57*	9	-41%
COc1cc(OC)c(/C=C/c2cc[n+](C)c3ccccc23)c(OC)c1	nt	0.5µM*	nt	nt	nt	0.45µM*
Cc1ccc(NC(=O)N2CC3CCCN3c3ccccc32)cc1C (stereo not drawn)	13%	18µM*	nt	nt	nt	23µM*
Fc1cccc(Cc2c(C3CCCCC3)nc3c4ccccc4ccn23)c1	nt	23µM*	-1	0	5	13µM*
Cc1ccc(C(O)c2ncc(-c3cccc(C(F)(F)F)c3)[nH]2)cc1F (stereo not drawn)	nt	26µM*	-9	-5	-15	13µM*
SMILES	TDP1 block	DT40 TDP1 CPT	CtBP-E1A blk	IL-1B inflam inh	Six1-Eya2 inh	DT40 TDP1 no CPT
Oc1cccc(-c2nc3c4c(ncn3n2)-c2ccccc2CC42CCCC2)c1	4%	18µM*	-16	?	-12	18µM*
COc1cccc(OC)c1C(=O)NCCc1csc(-c2ccc(Cl)cc2)n1	7%	?	nt	nt	nt	?
CCCCCCCCC(=O)NNC(=O)c1c(O)c2ccccc2n(CCC)c1=O	9%	23µM*	-6	-16	-3	?
C=CCc1ccc(OCc2ccc(C(=O)OC)o2)c(OC)c1	6%	-5%	25	-13	12	-22%
N#CC1(NC(=O)CSc2nncn2-c2ccccc2F)CCCC1	-1%	-1%	nt	9	-3	3%
O=[N+]([O-])c1cccnc1Sc1ccc(F)cc1	nt	-2%	-11	-12	-13	-18%
Cc1c(Cl)cccc1NC(=O)NCc1ccc(F)cc1	3%	-24%	nt	-21	5	-18%
CCCCCCC(C)NC(=S)Nc1cc(S(=O)(=O)N(C)C)ccc1C (stereo not drawn)	4%	?	-5	-2	0	23µM*
Cc1ccc(Nc2nc3nonc3nc2Nc2cccc(C(F)(F)F)c2)cc1Cl	7%	0.52µM*	nt	nt	nt	0.46µM*
CC(=O)Nc1sc(C)c(C)c1C(=O)OCC(=O)N(CC(C)C)c1c(N)n(Cc2ccccc2)c(=O)[nH]c1=O	-11%[0.505 µM]	23µM*	-1	2	-2	5.8µM*
CC(SC1=NCCN1S(C)(=O)=O)c1ccccc1 (stereo not drawn)	2%	-10%	nt	-7	-1	-13%
COc1cccc(NC(=O)C2CCN(C(=O)N3CC(C)Oc4ccccc43)CC2)c1 (stereo not drawn)	4%	?	nt	nt	nt	?
COc1ccc(S(=O)(=O)n2nc(-c3ccco3)nc2NCc2ccc(C(C)C)cc2)cc1	3%	18µM*	nt	nt	nt	23µM*
COc1ccc(CN2CCC(C(=O)c3ccc(Cl)cc3)CC2)cc1	nt	23µM*	nt	-27	8	16µM*
COc1ccc(C(N)c2csc(Nc3ccc(C(F)(F)F)cn3)n2)cc1 (stereo not drawn)	nt	?	?	-8	-9	18µM*
Cc1cc(O)c(-c2cc(O)c(C)cc2O)cc1O	8%	5.2µM*	nt	-99*	-16	3.3µM*
